Screening results: PubChem BioAssay, several laboratories
Only some compounds are listed: those with a hit (about 2% of all), similar ones and a draw of the others.
Jurkat NFkB inh: inhibitors of induced NF-kB luciferase reporter, primary screen, TCR NF-kB activation inhibitor project, cell-based, luminescence, uHTS | Jurkat, PMA/ionomycin-induced NF-kB luciferase reporter | inhibition, % at 4 µM | 330,000 tested, 0.53% active; in the data active = inhibition above about 50%
697 NFkB inh: inhibitors of PMA/ionomycin-induced NF-kB reporter, 697 cells, primary screen, B-cell NF-kB inhibitor project, cell-based, luminescence, uHTS; inhibition, % at 4 µM; 697 B-cell NF-kB luciferase reporter, 16 h; 330,000 tested, 0.33% active; in the data active = inhibition above about 35%
Beta apoptosis: inhibitors of cytokine-induced beta cell apoptosis, primary screen, luminescence | INS-1E cytokine-induced death, ATP luminescence, 48 h; percent of positive-control rescue, neutral wells zero | protection from apoptosis, % (test concentration not listed) | 300,000 tested, 0.8% active | AID 435005, 2010;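 active = Every replicate reaches about 75%, or at least half do and their mean reaches it too, limit read from the data; inconclusive = At least half of replicates reach the limit but their mean does not; inactive = Under half of replicates reach the limit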;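 also: 0% = cytokine-treated negative control wells and 100% = positive control rescue; higher means more ATP so stronger rescue from cytokine killing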
Calb FLC: C. albicans growth inhibition with fluconazole, primary screen, CaCi-2 strain, Alamar Blue fluorescence; C. albicans CaCi-2 (fluconazole-resistant clinical isolate) + fluconazole, 48 h; 300,000 tested, 0.57% active; growth inhibition, % (no concentration beside the values);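 active = growth inhibition above about 58% in most replicates, limit read from the data, passing the limit was not always enough; inconclusive = exactly half the replicates above a set limit; inactive = most replicates below a set limit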;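 also: all wells also contain fluconazole at 8 µg/ml as a sub-toxic cotreatment; 0% = median of DMSO wells and 100% = median of geldanamycin control wells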
Shn3 3UTR inh: reduction of Shn3 3'UTR firefly luciferase signal, primary screen, Schnurri-3 inhibitor project, cell-based, Clone20 osteoblasts, set 2; Clone20 osteoblast Shn3 3'UTR firefly luciferase, 24 h; inhibition, % at 12.5 µM; 360,000 tested, 0.52% active; AID 588674, 2011;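 active = mean inhibition of at least 75% with every replicate also reaching 75%; inconclusive = mean inhibition at least 75% but some replicate below; inactive = mean inhibition below 75%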;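 also: 0% = median of neutral control wells and 100% = pilot-screen positive control compound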
697 NFkB conf: PMA/ionomycin-induced NF-kB reporter inhibitors, 697 retest, confirmation, B-cell NF-kB inhibitor project, cell-based, luminescence, single concentration; shares compounds with 697 NFkB inh; 2,000 tested, 35% active; 697 B-cell NF-kB luciferase, 16 h; AID 449746, 2010; inhibition, % at 4 µM; in the data active = inhibition mostly above about 28%, no sharp cut-off; inactive = mostly below about 22%
Active calls of the source: *; i = inactive; u = inconclusive; x = not tested or not shown.

SMILES	Jurkat NFkB inh	697 NFkB inh	Beta apoptosis	Calb FLC	Shn3 3UTR inh	697 NFkB conf
CCC(C)NS(=O)(=O)c1cc2c3c(c1)CCN3C(=O)CC2 (stereo unspecified)	6	-13	-3	2	0	x
S=C(c1ccc(-c2ccccc2)cc1)N1CCOCC1	13	55*	-8	-11	26	-10
O=C(CSC(=S)N1CCOCC1)Nc1nccs1	10	3	2	0	-24	x
Clc1ccc2nc(N3CCN(c4ccccc4)CC3)sc2c1	-139	-271	-1	-1	-44	-208
C=CCOc1ccc(NC(=O)C(=O)NCCCn2ccnc2)cc1	7	46*	15	6	-29	34*
Cc1ccc(C(=O)C(C)OC(=O)c2ccccc2[N+](=O)[O-])cc1 (stereo unspecified)	-115	-271	1	-6	-70	-210
Cc1ccc(-c2noc(-c3cccs3)n2)cc1	-146	-307	0	0	-19	-240
COc1cccc(Cn2nnc(C(=O)Nc3cc(Cl)ccc3OC)c2N)c1	15	41*	-5	-7	70	38*
COc1cc(NC(=O)c2ccco2)c(OC)cc1NC(=O)c1cc(OC)c(OC)c(OC)c1	6	41*	x	4	8	33*
CCC(CC)c1nc(C(N)=O)c2[nH]c(=O)n(-c3ccc(OC)c(OC)c3)c2n1	-20	-16	3	4	-20	x
Cn1nnnc1SCC(=O)Nc1ccc(S(=O)(=O)N2CCOCC2)cc1	-2	23	-1	-21	-32	x
Cc1cc(/C=C2\Cc3ccccc3C2=O)c(C)n1-c1ccccc1	-24	-310	2	18	47	-193
O=[N+]([O-])c1ccn(-c2nc(-c3ccccc3)cc(C(F)(F)F)n2)n1	-11	39*	-8	-8	7	3
COc1ccc(N2CCN(C(=O)COC(=O)CNC(=O)c3cccc(OC(F)F)c3)CC2)cc1	-1	-8	3	x	-11	x
COc1cccc(CN(C)C(=O)c2ccc(NS(=O)(=O)c3ccc(F)cc3)cc2)c1OC	-6	-21	x	-1	3	x
CN(C)c1ccc(-c2nc3cc(N)ccc3o2)cc1	-134	-297	3	4	9	-202
CC(C)(C)c1ccc(-c2cc(-c3ccccc3O)[nH]n2)cc1	-97	-368	12	17	-15	-220
O=C(Nc1ccc(NC(=O)c2cc3ccccc3o2)cc1)c1ccc2c(c1)OCCO2	9	72*	-8	36	23	59*
Cc1cccc(CC(=O)NCC2CCCCC2)c1	-8	-34	-2	-1	-40	x
Cc1ccc(-c2csc(N3C(=N)SCC3=O)n2)cc1	-104	-268	-2	-4	x	-169
CC1NC(=O)COC1c1ccccc1 (stereo unspecified)	x	x	x	x	1	x
O=C(Nc1ccc2c(c1)OCO2)c1cc(-c2ccc(O)cc2)on1	-16	-18	x	-11	-5	x
C[C@H](CO)N1C[C@H](C)[C@@H](CN(C)Cc2ccc(Oc3ccccc3)cc2)Oc2c(NC(=O)c3ccncc3)cccc2C1=O	22	15	-2	x	11	x
Cc1c(CCC(=O)O)c(=O)oc2cc3oc4c(c3cc12)CCCC4	1	40*	-10	3	29	35*
CC(=O)N1CCc2cc(S(=O)(=O)NCCCN3CCCCC3)ccc21	-9	-11	-7	0	-2	x
SMILES	Jurkat NFkB inh	697 NFkB inh	Beta apoptosis	Calb FLC	Shn3 3UTR inh	697 NFkB conf
CC1=NN(C(N)=S)C(=O)C1N=Nc1ccc(Br)cc1 (stereo unspecified)	-93	-314	x	-18	-82	-7
Nc1cc(=O)[nH]c(SCC(=O)N2CCCC2)n1	-16	-1	-6	x	3	x
COc1ccc(OC)c(-c2cc(C(=O)Nc3cc(C)n(Cc4ccc(Cl)cc4)n3)no2)c1	12	-28	2	1	18	x
COc1ccc(C2=NOC(C(=O)NCc3ccco3)C2)cc1 (stereo unspecified)	41	-31	5	6	-14	x
CCOc1ccc(NC(=O)CN(C)S(=O)(=O)c2cccc3cccnc23)cc1	0	16	4	27	14	x
Cc1nn(C)c(C)c1CN(C)S(=O)(=O)c1ccc2ccccc2c1	47	82*	109*	x	78	72*
NS(=O)(=O)c1ccc(CNC(=O)C2CCCN2C(=O)c2cccs2)cc1 (stereo unspecified)	6	4	-1	x	-19	x
COc1ccc(Nc2nnc(-c3ccc(O)cc3)c3ccccc23)cc1C(N)=O	-3	39*	3	12	9	23
CC(C)[C@H](NS(=O)(=O)c1ccc(Cl)cc1)C(=O)OCC(=O)c1c(N)n(C)c(=O)n(C)c1=O	-3	0	x	x	-4	x
C[C@@H](NC(=O)c1[nH]cnc1C(=O)Nc1cccc(Cl)c1)c1ccccc1	7	-18	2	x	9	x
C=CCc1cccc2cc(C(=O)N3CCN(C(=O)c4ccccc4)CC3)c(=O)oc12	2	23	-3	-3	9	x
C#CCOCCOCCOCCNc1nc(N2CCN(C(=O)CCCCCCCCCCNC(=O)Cn3cc(C[C@@H](C)O)nn3)CC2)nc(N2CCN(C(=O)CCCCCCCCCCNC(=O)[C@H](CCCCN)n3cc(C[C@@H](C)CC)nn3)CC2)n1	28	-17	63	x	84	x
CC(NC(=O)c1ccco1)c1ccc(-n2ccnc2)cc1 (stereo unspecified)	0	-2	-1	8	14	x
CCCCCOc1ccc(NC(=O)C(=O)NCCCn2ccnc2)cc1	11	48*	21	-1	59	53*
CCOC(=O)CN1C(=O)C(Sc2n[nH]c(-c3ccccc3)n2)CCc2ccccc21 (stereo unspecified)	12	-15	1	19	7	x
CCOC(=O)c1nn(-c2ccccc2)c(C#N)c1NC(=O)c1nn(CC)cc1Br	13	37*	16	-7	70	40*
Cc1cnc(NC(=O)COc2cccc3c2OC(C)(C)C3)s1	-60	i	1	-4	5	i
COc1ccc(-c2[nH]nc3oc(=O)cc(C)c23)cc1	4	35*	4	15	-21	7
Cc1ccc(C2(C)NC(=O)N(CC(=O)Nc3ccccc3C(=O)NC3CCCC3)C2=O)cc1 (stereo unspecified)	8	0	0	4	-15	x
O=C(O)CCCn1c(O)c(C=C2N=c3ccccc3=N2)sc1=S	7	-19	-7	6	10	x
COc1ccc(-c2ccc(=O)n(CC(=O)Nc3nnc(C(C)C)s3)n2)cc1OC	0	10	x	7	-9	x
C(=N\Nc1ccccc1)/c1nc2ccccc2s1	-137	-313	-6	-33	-79	-48
COc1cc(-c2cc(=O)c3c(O)c(OC)c(OC)c(OC)c3o2)cc(OC)c1OC	0	39*	x	-13	23	38*
